Columns and labels:
Format in all cases: functional
[1] = target: Solute carrier family 2, facilitated glucose transporter member 1 (Homo sapiens) (UniProt P11166); experiment: ST_JUDE_LEISH: Cytotoxicity at 2uM final concentration against transgenic Leishmania Mexicana promastigotes LmGLUT1 that are glucose transport deficient and complemented with the human glucose transporter GLUT1. Activity is measured by DNA content using SYBR green in vitro
[2] = target: Hexose transporter 1 (Plasmodium falciparum) (UniProt O97467); experiment: ST_JUDE_LEISH: Cytotoxicity at 2uM final concentration against transgenic Leishmania Mexicana promastigotes LmPfHT that are glucose transport deficient and complemented with the Plasmodium falciparum hexose transporter. Activity is measured by DNA content using SYBR green in vitro
[3] = target: Glucose transporter (Leishmania mexicana) (UniProt O61059); experiment: ST_JUDE_LEISH: Cytotoxicity at 2uM final concentration against transgenic Leishmania Mexicana promastigotes LmGT2 that are glucose transport deficient and complemented with the L. Mexicana glucose transporter 2. Activity is measured by DNA content using SYBR green in vitro

Sequence of Solute carrier family 2, facilitated glucose transporter member 1 (Homo sapiens) (P11166 whole entry): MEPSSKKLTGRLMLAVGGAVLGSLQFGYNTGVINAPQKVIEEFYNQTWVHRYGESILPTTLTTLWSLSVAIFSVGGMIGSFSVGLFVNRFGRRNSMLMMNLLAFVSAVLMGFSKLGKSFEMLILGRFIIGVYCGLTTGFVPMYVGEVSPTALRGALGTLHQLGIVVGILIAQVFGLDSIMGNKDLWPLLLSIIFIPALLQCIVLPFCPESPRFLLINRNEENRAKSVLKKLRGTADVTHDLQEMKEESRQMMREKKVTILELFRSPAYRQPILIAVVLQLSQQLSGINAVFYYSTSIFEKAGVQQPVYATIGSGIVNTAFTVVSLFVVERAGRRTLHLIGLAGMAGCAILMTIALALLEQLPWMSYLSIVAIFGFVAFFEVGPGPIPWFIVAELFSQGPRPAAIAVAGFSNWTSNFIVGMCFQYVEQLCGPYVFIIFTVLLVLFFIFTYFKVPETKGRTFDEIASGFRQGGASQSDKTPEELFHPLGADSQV

Row | Compound | inhibition [1] | inhibition [2] | inhibition [3]
1 | FC(F)(F)COc1ccc(CCNCCCCNCCc2ccc(OCC(F)(F)F)c3ccccc23)c2ccccc12 | -0.09% | 12.3% | 1.09%
2 | COc1ccc(-c2nc3ccc(C)nc3nc2-c2ccc(OC)cc2)cc1 | 5.17% | 3.91% | 3.89%
3 | COc1cc(Cc2cnc(N)nc2N)cc(OCCCS(=O)(=O)O)c1OC | 4.25% | 2.33% | 3.36%
4 | COc1cc(C2Nc3ccc4ccccc4c3C3=C2C(=O)CC(C)(C)C3)ccc1Oc1ccc([N+](=O)[O-])cc1C#N (stereo not drawn) | 4.18% | 4.07% | -0.66%
5 | CCOC(=O)c1c(C)n(-c2ccccc2)c2ccc(OC(=O)COc3ccc(Cl)cc3Cl)cc12 | 7.5% | 6.74% | 6.97%
6 | Cc1ccc(Nc2nc(N/N=C/c3cc4c(cc3Br)OCO4)nc(Nc3ccc([N+](=O)[O-])cc3)n2)cc1C | 1.58% | 2.19% | 4.71%
7 | Cc1cc(N2Cc3ccccc3C2)nc(Nc2ccc(S(=O)(=O)N3CCOCC3)cc2)n1 | 1.54% | 2% | 1.21%
8 | CCCC(=O)Nc1ccc(OCCN(Cc2ccccc2OC(F)(F)F)c2ccc(C(F)(F)F)c(C#N)c2)cc1 | 3.46% | 1.7% | 2.31%
9 | Cc1cc(C)cc(OCC(O)CN(Cc2cc(Cl)cc(Cl)c2)C(=O)Nc2ccc([N+](=O)[O-])cc2)c1 (stereo not drawn) | 4.12% | 3.99% | 5.26%
10 | CCC(C)NC(=O)Nc1cccc(-c2cccc(-c3nc4cccc(C)c4[nH]3)c2)c1 (stereo not drawn) | -1.54% | -0.37% | 11.5%
11 | CCCCC(CCCC)CN1C(=O)C(c2ccccc2)(c2ccccc2)N=C1N | 1.9% | 1.66% | 0.77%
12 | CCCCCCNC(=O)C(N)CCCC(N)C(=O)NCCCCCC (stereo not drawn) | 6.05% | 5.65% | 5.23%
13 | CN1CC[C@@H](Oc2cc(C(=O)NCc3ccc(Cl)c(Cl)c3)ccc2C(F)(F)F)C1 | -0.85% | -1.04% | 0.48%
14 | N#Cc1ccc2c(c1)CCN(CCC1CCC(Nc3ncnc4ccccc34)CC1)C2 (stereo not drawn) | 10.7% | 3.96% | 4.21%
15 | O=C(CCCc1ccccc1)Nc1cccc(N2CCC(N3CCN(c4ccccc4O)CC3)CC2)c1 | 11.8% | 7.32% | 7.72%
16 | O=C(/C=C/c1ccc(Cl)c(Cl)c1)NCCCCCN1CCCN(C(=S)Nc2ccc(Cl)c(Cl)c2)CC1 | -0.53% | -1.2% | 0.13%
17 | Cc1ccc(/C=C/C(=O)NC2CCC(N3CCC(c4ccccc4C)CC3)CC2)cc1C (stereo not drawn) | 4.77% | 4.56% | 1.93%
18 | COc1ccc2nccc([C@@H](O)CN3CCC(NCc4cc5cccc6c5n(c4=O)CCC6)CC3)c2c1 | 2.12% | 2.16% | 2.27%
19 | CCCCN(C(=O)c1ccccc1Cl)c1nnc(-c2ccccc2C)s1 | -1.28% | 0.39% | 0.03%
20 | Cc1ccc(CCC(C)NCC(O)c2cccc(C(F)(F)F)c2)cc1 (stereo not drawn) | -0.37% | 0.53% | 0.17%
21 | CCCC(C)Nc1nc(C)cc(N[C@@H](CC(C)C)C(=O)NCCc2ccccc2)n1 (stereo partly drawn) | 7.28% | 6.41% | 8.06%
22 | CCN(CC(C)O)C(=O)c1ccc(-c2ccc(-c3nc4cccc(C)c4[nH]3)cc2)cc1 (stereo not drawn) | 6.07% | -2.57% | 0.55%
23 | COc1cc2ccccc2c(OC)c1CNCCCCCCNCc1c(OC)cc2ccccc2c1OC | 11.1% | 7.88% | 12.4%
24 | COc1ccccc1N1CCN(C(C(=O)NCc2cccc(F)c2)c2ccc(C)cc2)CC1 (stereo not drawn) | 2.99% | 3.56% | -1.92%

Row | Compound | inhibition [1] | inhibition [2] | inhibition [3]
25 | CC1=C(C(=O)Nc2ccc(Cl)cc2)C(c2ccncc2)n2nc(C(F)(F)F)nc2N1 (stereo not drawn) | 3.72% | 2.96% | -2.29%
26 | O=C(NCCc1cccc(Cl)c1Cl)c1cnc(N2CCN(c3ccncc3)CC2)c(Cl)c1 | 77.2% | 81.6% | 83.9%
27 | CCCCCCN1CCC(CNCc2cccc(Cl)c2)CC1 | 1.66% | 2.08% | 1.97%
28 | COc1cccc(CN2CCN(C(c3ccccc3)c3ccccc3)CC2)c1O | 6.87% | 6.03% | 2.74%
29 | Cc1cc(C(=O)Nc2ccc3c(c2)CCN3C2CCN(Cc3ccc(F)cc3Cl)C2)no1 (stereo not drawn) | 4.11% | 3.71% | 3.86%
30 | Cc1cc(C(=O)CN2C(=O)NC(C)(c3cccc4ccccc34)C2=O)c(C)n1Cc1ccco1 (stereo not drawn) | 6.55% | 6.14% | 4.09%
31 | COc1cc(C(=O)NC2CCN(Cc3ccccc3)CC2)ccc1-c1cc2cc(Cl)c(Cl)cc2[nH]1 | 3.35% | 4.32% | 2%
32 | O=C(Nc1cc(F)c(F)c(-c2cccnc2)c1)N1CCc2cc(Cl)c(Cl)cc21 | 0.67% | -1.8% | -0.31%
33 | c1cncc(Oc2ccc(Nc3ccnc4cc(-c5cccc(CN6CCOCC6)c5)ccc34)cc2)c1 | -1.93% | -1.33% | -1.76%
34 | CN1CCN(c2ccnc3cc4c(cc23)N(Cc2ccccc2)CC4)CC1 | -1.34% | -0.13% | 0.13%
35 | CS(=O)(=O)CCNCc1nc(-c2ccc3c(=O)[nH]cnc3c2)cs1 | 18.2% | 48% | 31.5%
36 | O=C(/C=C/c1ccc(Cl)c(Cl)c1)NCCCCCN1CCC(NC(=O)Nc2ccc([N+](=O)[O-])cc2)CC1 | -0.34% | 1.11% | -0.43%
37 | COc1ccc(F)cc1-c1cccc(CNC2CCN(CC3Cn4c(=O)ccc5ccc(F)c3c54)CC2)c1 (stereo not drawn) | 10.1% | 14.3% | 18.8%
38 | O=C(NCCCN1CCC(N2CCCCC2)CC1)c1ccc(N2CCOc3ccccc32)s1 | 1.25% | 0.98% | 3.19%
39 | CC(C)CNC(=S)N1CCCN(c2nc3ccc(Cl)cc3s2)CC1 | 3.18% | 2.71% | 0.2%
40 | CCc1ccc(OCc2ccccc2C(=O)Nc2ccc3nc(C)cc(N)c3c2)cc1 | 2.1% | 2.87% | 1.97%
41 | Cc1ccc(-c2nc(Nc3ccncc3)c3ccccc3n2)s1 | 5.34% | 3.16% | 0.88%
42 | CN1CCN(CCCN(Cc2csc(-c3ccc(CNCc4ccccc4)cc3)n2)C(=O)c2cc(F)cc(F)c2)CC1 | 4.63% | 2.02% | 1.42%
43 | CN(C)CCCNCc1ccc(-c2ccc(C(F)(F)F)cc2)cc1 | 5.63% | 4.5% | 4.81%
44 | C=CCOC1OC(COC(c2ccccc2)(c2ccccc2)c2ccccc2)C(OC(C)=O)C(OC(C)=O)C1NC(C)=O (stereo not drawn) | 1.33% | 1.07% | 0.34%
45 | CCCCc1ccc(C(=O)Nc2ccc3nc(N4CCN(CC)CC4)cc(C)c3c2)cc1 | -2.18% | -0.16% | -1.24%
46 | C=CCN(c1nc(NC)nc(NCc2c(OC)cccc2OC)n1)C1CCCC1 | 5.12% | 3.87% | 1.88%
47 | C[C@@H](NC(=O)NC(CCN1CCC2(CC1)CN(S(C)(=O)=O)c1ccccc12)c1ccc(Cl)c(Cl)c1)c1ccccc1 (stereo partly drawn) | 0.39% | 4.43% | -3.56%
48 | C[C@H](Cc1ccc(OCCCCCCOc2ccc(C[C@@H](C)NC(=O)[C@H](O)c3cccc(Cl)c3)cc2)cc1)NC[C@H](O)c1cccc(Cl)c1 | 7.21% | 5.41% | 4.7%

Row | Compound | inhibition [1] | inhibition [2] | inhibition [3]
49 | CN(C)Cc1ccc(-c2ccc(NC(=O)c3ccc4c(=O)n(Cc5ccoc5)cnc4c3)cc2)cc1 | 1.36% | 1.35% | -0.37%
50 | c1ccc(COc2ccccc2COc2ccccc2-c2ccc3cccnc3n2)cc1 | 0.28% | -0.32% | 5.87%
51 | Oc1c(CN2CCC(Cc3ccccc3)CC2)cc(Cl)c2cccnc12 | 13.5% | 14% | 9.31%
52 | COCCNCc1nc(-c2ccc3c(Nc4ccc(F)c(O)c4)ccnc3c2)cs1 | 2.38% | 1.29% | 0.42%
53 | CCCCC1(c2ccc(F)cc2)NC(=O)N(CC(=O)c2cc(C)n(Cc3ccco3)c2C)C1=O (stereo not drawn) | -0.18% | 0.18% | -0.26%
54 | CCOc1ccc(/C=C/C(=O)Nc2cccc3c2CCN(C)C3)cc1 | 8.24% | 7.2% | 6.27%
55 | CCc1ccc(CN2CCC(CNC(=O)c3cc(-c4ccccc4Cl)cs3)C2)cc1 (stereo not drawn) | 7.86% | 8.8% | 10.8%
56 | CCOc1ncccc1CN1CCC(N2CCc3cc(NC(=O)c4ccco4)ccc32)C1 (stereo not drawn) | 0.43% | -0.71% | 1.65%
57 | Cc1ccc(F)c(OCC2CCCN(c3ccc(C(=O)NC4CC4)cn3)C2)c1 (stereo not drawn) | 3.46% | 4.3% | 2.18%
58 | CN1CCC(NCc2ccc(-c3cccc(S(=O)(=O)NCc4ccccc4)c3)cc2)CC1 | 2.23% | 3.01% | -1.01%
59 | COc1ccc(-c2ccc(CNCc3ccsc3)cc2)cc1S(=O)(=O)NCCN1CCCC1 | -0.99% | 0.23% | -2.28%
60 | O=C(NC1CCN(Cc2ccc(Cl)cc2)CC1)c1cn(-c2ccccc2)nc1-c1cccnc1 | 1.12% | 0.95% | 1.49%
61 | O=C(/C=C/c1ccc(Cl)c(Cl)c1)NCCC(CN1CCC(c2c[nH]c3ccccc23)CC1)c1ccccc1 (stereo not drawn) | 2.74% | 2.22% | 0.88%
62 | Cc1cccc2[nH]cc(C3CCN(CCC4CCN(C(=O)/C=C/c5ccc(Cl)c(Cl)c5)CC4)CC3)c12 | 1.19% | -2.11% | 2.11%
63 | COc1ccc2c(=NN=CC=Cc3ccccc3)cc(C)[nH]c2c1 | 0.78% | 4.29% | 3.21%
64 | Cc1[nH]c2ccccc2c(=O)c1Br | 5.04% | 5.06% | -5.87%
65 | CNC(=O)c1ccc(/C=C/C(=O)N2CCc3ccc(-c4ccccc4)cc3C2c2cccc(C(F)(F)F)c2)cc1 (stereo not drawn) | 2.29% | -0.01% | 0.99%
66 | CN1CCCN(c2ccnc3cc4c(cc23)N(C(=O)c2ccc(C(F)(F)F)cc2)CC4)CC1 | 5.22% | 5.41% | 7.79%
67 | O=S(=O)(NCCN1CCCC1)c1ccc(-c2cccc(CNCc3ccc(F)cc3)c2)cc1F | 3.24% | 5.71% | 4.01%
68 | O=C(Nc1ccc(C(F)(F)F)cc1)c1cccc(S(=O)(=O)NC2CCN(Cc3ccccc3)C2)c1 (stereo not drawn) | 4.37% | 3.64% | 3.95%
69 | Oc1cccc(CNCCCN(Cc2ccccc2)c2ccccc2)c1 | 1.74% | -0.63% | 0.16%
70 | CN1CCN(c2ccc3nccc(CCN4CCC(NCc5ccc6c(n5)NC(=O)CO6)CC4)c3n2)CC1 | -0.03% | -0.01% | -0.12%
71 | CCCCN(CCCC)CC(O)c1cc(-c2ccc(Cl)cc2)nc2c(Cl)cc(Cl)cc12 (stereo not drawn) | 6.76% | 7.36% | 4.19%

Reference: ChEMBL document CHEMBL3433997, “St. Jude Leishmania screening dataset” (2016)
